According to paper PMC5540273 (PLoS ONE, 2017):

These molecules were tested on ZAK. Settings: concentration: 1 μM, replicates: in singlicate; n = 1.
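Also: KINOMEscan kinase panel screen.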

Row | Structure (SMILES) | %Inh [%]
1 | COC(=O)C(NC(=O)NC1CCN(c2ccnc(Nc3ccc(F)cc3)n2)C1)c1ccccc1 (centres unmarked) [GSK1379712] | 0
2 | Cc1ccc(NC(=O)Nc2ccc(Cl)c(C(F)(F)F)c2)cc1-c1ccc(C(=O)Nc2ccncc2)cc1 [GSK1398470] | 59
3 | COc1ccc(-c2coc3ccc(-c4nnc(C)o4)cc23)cc1 | 0
4 | COC(=O)c1cccc(NC(=O)NC2CCN(c3ccnc(Nc4ccc(OC)cc4)n3)C2)c1 (centres unmarked) [GSK1379746] | 0
5 | CC(=O)c1c(C)c2cnc(Nc3ccn(C)n3)nc2n(C2CCCC2)c1=O | 0
6 | CC(=O)c1c(C)c2cnc(Nc3ccc(N4CCNCC4)cn3)nc2n(C2CCCC2)c1=O | 0
7 | CNC(=O)c1ccc(C)c(-n2c(C)cc(OCc3ccc(F)cc3F)c(Br)c2=O)c1 | 0
8 | FC(F)(F)c1ccccc1-c1cc(-c2c[nH]nc2-c2ccccn2)ccn1 [GW679396] | 0
9 | CCn1c(-c2c(N)noc2C)nc2cnccc21 [SB-737856] | 30
10 | Fc1ccc(-c2nn3cccc(F)c3c2-c2ccncc2)cc1 [GW475620] | 25
11 | CS(=O)(=O)Cc1ccc(Nc2nccc(-c3c(-c4cccc(NC(=O)C5CCCCC5)c4)nn4ncccc34)n2)cc1 [GSK350559] | 15
12 | CC(C)c1cc(-c2ccc3c(N)n[nH]c3c2)nc(N)n1 [GSK2250882] | 11
13 | Nc1cccc(-c2ccc3c(N)n[nH]c3c2)n1 [GSK2192730] | 10
14 | COc1nccc(-c2c(-c3ccc(F)cc3)ncn2CCCN2CCOCC2)n1 [SB-282852] | 11
15 | Cc1ccc(NC(=O)Nc2ccccc2)cc1-c1ccc(C(=O)Nc2ccncc2)cc1 [GSK1398471] | 53
16 | O=C(Nc1n[nH]c2nc(-c3cccs3)c(Br)cc12)C1CC1 [SB-735297] | 30
17 | O=C(Nc1n[nH]c2nc(-c3cccs3)c(Br)cc12)C1CCCC1 [SB-743341] | 19
18 | O=c1cc(N2CCOCC2)nc2n(Cc3ccccc3F)ccn12 [GSK2297428] | 0
19 | Cl.Cl.Cl.N#Cc1ccc(CCNc2nccc(-c3cccc(CN4CCNCC4)c3)n2)cc1 [GSK2137462] | 10
20 | CSc1ccc(-c2nc3n(c2-c2ccncc2)CCC3)cc1 [SKF-105561] | 3
21 | Cc1ccc(NC(=O)Nc2ccccc2F)cc1-c1ccc(C(=O)Nc2ccncc2)cc1 [GSK1398477] | 60
22 | CCc1ccc(-c2ccc3c(c2)-c2n[nH]cc2S(=O)(=O)N3C)cc1 | 5
23 | COc1ccc(Nc2nccc(N3CCC(NC(=O)c4cc5ccccc5s4)C3)n2)cc1 (centres unmarked) [GSK1379738] | 60
